Screen size: about 420,000 compounds; about 64,000 (15%) were called active. Roughly 27% stayed inconclusive and do not appear here. A selection follows. Unmarked numbers belong to inactive results. The call rests on the fitted dose curve; in most records, active means well fitted inhibition curve with a large enough effect; inconclusive means small, poorly fitted or top-dose-only effect; inactive means flat fitted curve, though single readings scatter.
assay: qHTS for Inhibitors of human tyrosyl-DNA phosphodiesterase 1 (TDP1): qHTS in cells in absence of CPT; settings: DT40 Tdp1-/- hTDP1 cells, no CPT, ATP luminescence, 48 h; activity change, negative = growth inhibition: at 46.2 µM (top of the series); further: nearly all actives have a fitted effect of over 55% in size
How it was run: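 Seeded 400 DT40-hTDP1 cells/well (vehicle DMSO, no 20 nM CPT); pinned compounds; ≥48 hr at 37 °C; CellTiter-Glo luminescence as viability measure.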
On the % scale 0 is the no-effect control and ±100 the full control effect; potency means the concentration at half of the fitted maximal effect.

| Structure (SMILES) | Potency | activity change, negative = growth inhibition [%] |
| --- | --- | --- |
| O=C(N/N=C/c1ccc2c(c1)OCO2)c1ccc(Cn2cc([N+](=O)[O-])cn2)o1 |  | -19.9 |
| O=C(COC(=O)c1cc(S(=O)(=O)N2CCCCC2)ccc1Cl)NCc1ccco1 |  | -21.6 |
| COc1ccc2c(c1)CC[C@@H]1[C@@H]2CC[C@]2(C)C(=O)CC[C@@H]12 |  | -21.2 |
| O=C1C=C(c2cccc(Cl)c2)C[C@@H](c2ccc(F)cc2)C1 |  | -20.4 |
| O=C(NCCCn1ccnc1)c1cc2c(s1)CCCC2 |  | 13 |
| CCn1c(CNC(=O)c2ccccc2)nnc1SCC(=O)N1CCN(c2ccccc2)CC1 |  | -18.4 |
| Cc1cc(C)cc(NC(=O)CSc2ccccc2)c1 |  | -21.9 |
| CCCCOc1ccc(Cl)cc1CSc1nncn1N |  | -20.7 |
| CN1CCN(C2Cc3ccc(Cl)cc3Sc3ccc(F)cc32)CC1 (stereo not drawn) | 18.4 µM (active) |  |
| Cc1ccc2nc(SCC(=O)N3CCN(c4ccccc4)CC3)nc(=O)n2c1 |  | -22.6 |
| CC1C(=O)NC(=O)C1c1ccccc1 (stereo not drawn) |  | 22.4 |
| O=C(Nc1ccc(F)c([N+](=O)[O-])c1)C1CCCO1 (stereo not drawn) |  | -22.9 |
| CCn1c(C(C)NC(=O)c2ccc(C)cc2)n[nH]c1=S (stereo not drawn) |  | -9.48 |
| COC(=O)c1ccccc1NC(=O)CSc1nnnn1C |  | 1.28 |
| O=C(COc1cccc2c1CCNC2=O)NC1CCCCC1 |  | 11.4 |
| CN1CCN(Cc2c(O)ccc3c2oc(=O)c2ccccc23)CC1 | 11.6 µM (active) |  |
| Cc1noc(C)c1COc1ccccc1C(=O)N(C)CC(=O)Nc1cccc(F)c1 |  | -19.2 |
| CCc1ccc(OCC(=O)OCC(=O)c2c(N)n(C)c(=O)n(C)c2=O)cc1 |  | 5.34 |
| COc1ccc(Cn2c(=O)c3oc4ccccc4c3n(CC(=O)Nc3ccc(F)cc3F)c2=O)cc1 |  | -15.4 |
| CCOCCCNC(=O)C(NC(=O)CNC(=O)c1ccccc1)c1ccc(C)cc1 (stereo not drawn) |  | -23.2 |
| CC(=O)Nc1ccc(S(=O)(=O)Nc2cc(C)cn(Cc3ccc(C)cc3)c2=O)cc1 | 11.6 µM (active) |  |
| O=C1CCN(C(=S)NCCc2ccccc2)CC1 |  | 4.41 |
| Nc1nonc1-n1nnc(C(=O)N/N=C/c2ccc(Cl)cc2)c1-c1ccc2c(c1)OCO2 |  | -9.73 |
| COc1ccc(OC)c(C(C)NC(=S)Nc2ccc(S(=O)(=O)Nc3ncccn3)cc2)c1 (stereo not drawn) |  | 1.85 |
| Cc1cccc2sc(N(CCCN(C)C)C(=O)CCS(=O)(=O)c3ccccc3)nc12 | 1.64 µM (active) |  |
| Cc1ccc(C)c(NC(=O)c2cc(-c3cc(C)cc(C)c3O)n[nH]2)c1 | 13 µM (active) |  |
| CCOC(=O)c1ccc(NC(=O)C2CC(=O)N(c3ccc4c(c3)OCCO4)C2)cc1 (stereo not drawn) |  | -1.25 |
| C=CCn1nc(-c2ccccc2)c2c(C)onc2c1=O |  | 4.95 |
